Rpn11 inh – Rpn11 (PSMD14) deubiquitinase inhibitors, primary screen, biochemical, fluorescence polarization, uHTS; 26S proteasome non-ATPase regulatory subunit 14 (Homo sapiens), O00487; human 26S proteasome, Ub4-pepOG fluorescence polarization; 20S core pre-blocked with epoxomicin; inhibition, % at 20 µM; 360,000 compounds, 0.59% hits; AID 588493, 2011;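 active = inhibition at 20 µM, scaled to each plate's controls, above about 33%, limit read from the data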
PREPL inh – PREPL enzyme inhibitors, primary screen, biochemical, fluorescence polarization | recombinant PREPL, fluorescence polarization activity-based probe | 320,000 compounds, 0.68% hits | inhibition, % at 5.96 µM | Prolyl endopeptidase-like (Homo sapiens), Q4J6C6;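 also: 0% = enzyme with DMSO and 100% = wells lacking enzyme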
NadD inh – inhibitors of S. aureus NadD, primary screen, biochemical, colorimetric, uHTS | Nicotinate-nucleotide adenylyltransferase NadD (Staphylococcus aureus N315) | purified NadD enzyme, colorimetric absorbance read-out | inhibition, % at 20 µM | 360,000 compounds, 0.78% hits | AID 602399, 2012; in the data active = inhibition above about 26%
PP1 inh – PP1-alpha phosphatase inhibitors, primary screen, counter-screen for PP5 inhibitor project, biochemical, fluorescence, OMFP substrate, single point; purified PP1alpha; Serine/threonine-protein phosphatase PP1-alpha catalytic subunit (Homo sapiens), P62136; inhibition, % at 6.7 µM; 320,000 compounds, 0.9% hits; AID 2235, 2010;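 active = inhibition above the mean inhibition of all tested compounds plus 3 SD, computed separately for each screening campaign, cut at about 15% in these data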
Target sequence (P62136 whole entry, looked up): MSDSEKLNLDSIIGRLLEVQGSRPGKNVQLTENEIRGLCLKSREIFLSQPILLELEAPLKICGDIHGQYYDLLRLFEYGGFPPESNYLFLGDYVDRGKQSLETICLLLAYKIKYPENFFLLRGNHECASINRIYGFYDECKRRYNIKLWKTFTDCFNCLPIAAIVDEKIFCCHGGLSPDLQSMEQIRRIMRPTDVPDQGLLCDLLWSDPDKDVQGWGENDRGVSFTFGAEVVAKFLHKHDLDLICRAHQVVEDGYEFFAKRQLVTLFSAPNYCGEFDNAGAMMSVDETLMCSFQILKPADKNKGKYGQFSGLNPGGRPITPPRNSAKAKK
PP5 primary – PP5 phosphatase inhibitors, primary screen, biochemical, fluorescence | purified PP5c, OMFP substrate fluorescence | inhibition, % at 6.7 µM | 320,000 compounds, 0.18% hits | AID 1987, 2009;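 active = inhibition above the campaign's mean inhibition across all tested compounds plus 3 SD, cut at about 9.5% in these data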;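 also: 0% = DMSO only and 100% = 100 µM cantharidin control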
PREPL confirm – human PREPL enzyme inhibitors, confirmation, biochemical, fluorescence polarization | shares compounds with PREPL inh | recombinant PREPL, fluorescence polarization activity probe | inhibition, % at 5.96 µM | 2,000 compounds, 67% hits;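 also: 0% = protein with DMSO and 100% = wells lacking protein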
The depositor's hits bear a star; · = no result given. Hits are enriched below; roughly 2.4% of the tested compounds scored in any of these assays. Rule as the data show it, unless noted: active = inhibition above about 43%; inactive = the rest.

SMILES	Rpn11 inh	PREPL inh	NadD inh	PP1 inh	PP5 primary	PREPL confirm
O=C1COc2ccc(-c3csc(=Nc4ccc(OC(F)F)cc4)n3CC3CCCO3)cc2N1 (stereo not drawn)	-2	46*	3	2	3	49*
O=C(COc1ccc(F)c(Cl)c1)Nc1ccc(N2CCOCC2)cc1	5	56*	0	·	·	55*
Cc1noc(C)c1NC(=O)N(C)C[C@H]1OCc2cnnn2CCCC(=O)N([C@H](C)CO)C[C@H]1C	-6	·	-3	·	·	·
CCOc1ccccc1C(=O)N1CCN(c2cccc(Cl)c2)CC1	-4	10	-16	-2	1	·
CCOc1ccc(CCNC(=O)c2ccc3c(=O)[nH]c4c(C(=O)NC(C)C)sc(=S)n4c3c2)cc1	-3	55*	30	0	3	79*
O=C1N=C(N2CCOCC2)S/C1=C/c1ccc(-c2ccc(F)cc2)o1	1	19	-1	2	1	·
O=C(CCn1c(=O)oc2cc(Cl)ccc21)Nc1ccc(N2CCOCC2)cc1	3	49*	-2	-1	2	49*
COc1ccc(C(=O)c2coc3ccc(O)c(CN4CCOCC4)c23)cc1	5	53*	8	2	1	57*
COc1cccc(N2CCN(Cc3nc4ccccc4c(=O)[nH]3)CC2)c1	0	48*	-2	-1	-1	39
CCOc1ccc(S(=O)(=O)Nc2ncn[nH]2)cc1	1	3	-5	-1	-1	·
O=S(=O)(c1ccc(NC(=S)N/N=C/c2ccc(O)c(O)c2)cc1)N1CCOCC1	-2	33	5	-2	1	·
COc1ccc(C(=O)NC(=S)Nc2ccc3oc(=O)ccc3c2)cc1[N+](=O)[O-]	2	47*	-2	10	3	3
CCCOc1ccccc1-n1sc2c(c1=S)-c1cc(OC)cc3c1N(C(=O)C3=O)C2(C)C	4	52*	17	17*	1	57*
c1cncc(CNc2ccc3c(c2)OCO3)c1	-9	44*	1	-1	2	52*
CCOC(=O)C1(C)C=C(Nc2ccc(OCC)cc2)C(=O)N1c1ccccc1 (stereo not drawn)	1	-5	0	-4	4	·
Cc1ccc(NC(=O)N2CCOCC2)c(C)c1	-2	87*	-7	-4	3	3
C/C(=N\NC(=O)C1CCCN(S(=O)(=O)c2ccccc2)C1)c1ccncc1 (stereo not drawn)	0	43*	2	-3	1	3
CC(C)(C)OC(=O)NCc1ccc(NC(=O)c2nc[nH]c2C(=O)NCCCNC(=O)c2[nH]cnc2C(=O)Nc2ccc(CNC(=O)OC(C)(C)C)cc2)cc1	2	-19	17	·	·	·
COc1ccc(C(c2c(O)nc[nH]c2=O)c2c(O)nc[nH]c2=O)cc1	·	-11	·	-2	4	·
O=C(O/N=C(\c1ccccc1)c1ccncc1)c1ccccc1Cl	-4	54*	0	10	-1	42
CCCn1cnc2scc(-c3ccc(C)c(C)c3)c2c1=O	2	10	4	-2	2	·
NC(=O)CC(NC(=O)Cc1cccc2ccccc12)c1ccc(N2CCC(Cc3ccccc3)CC2)c([N+](=O)[O-])c1 (stereo not drawn)	1	12	19	13	3	·
COc1ccccc1NC(=O)CSc1nc2n[nH]c(C)c2c(=N)n1-c1ccccc1Cl	23	-2	12	4	3	·
Cc1nn(-c2ccccc2)c(N)c1N=Nc1cccnc1	-3	5	-5	-8	1	·
COc1ccccc1OCC(=O)Nc1oc(-c2ccccc2)c(-c2ccccc2)c1C#N	-1	-3	3	9	3	·
O=C(Cc1ccc2c(c1)OCCO2)N1CCN(S(=O)(=O)c2cccc(C(F)(F)F)c2)CC1	-2	81*	-3	-2	-10	5
